Screens as filed in PubChem.
The full list was thinned out, with hits kept by preference.
PTHR1 ag = qHTS for PTHR1 Agonists: Primary Screen. Parathyroid hormone/parathyroid hormone-related peptide receptor (Homo sapiens), Q03431. HEK293 GP2 PTHR1 cells, GloSensor cAMP luminescence, 1 h. Potency, µM (top dose mostly 115 µM), inactives show top-dose activation, most hits filed as activators. 0.075% of 410,000 active. AID 743266, 2014; note: potency is the fitted concentration of half-maximal effect; nearly all actives have a fitted effect of over 55% in size
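HEK-293-derived GP2 cells expressing PTHR1 and a GloSensor cAMP reporter, 3,000/well, plated overnight, given luciferin plus IBMX (each 0.5 mM as added) for 1 h at 37 °C, then compound for 1 h at 37 °C. Luminescence was read after 15 min at room temperature.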
RXFP1 antagonist = qHTS Assay for Antagonists of the Relaxin Receptor RXFP1; Relaxin receptor 1 (Homo sapiens), Q9HBX9; HEK293-RXFP1, relaxin-stimulated cAMP HTRF, 30 min; hits give low values; activity change, negative = inhibition, % at 57.5 µM; 0.59% of 350,000 active;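 active = activity change of -60% or lower, but not beyond a set lower limit; inconclusive = change between -60% and -40%, or beyond the set limit; inactive = change above -40%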; note: % is set by controls: 0 for no effect and ±100 for the full control effect
Target sequence (Q9HBX9 whole entry, looked up): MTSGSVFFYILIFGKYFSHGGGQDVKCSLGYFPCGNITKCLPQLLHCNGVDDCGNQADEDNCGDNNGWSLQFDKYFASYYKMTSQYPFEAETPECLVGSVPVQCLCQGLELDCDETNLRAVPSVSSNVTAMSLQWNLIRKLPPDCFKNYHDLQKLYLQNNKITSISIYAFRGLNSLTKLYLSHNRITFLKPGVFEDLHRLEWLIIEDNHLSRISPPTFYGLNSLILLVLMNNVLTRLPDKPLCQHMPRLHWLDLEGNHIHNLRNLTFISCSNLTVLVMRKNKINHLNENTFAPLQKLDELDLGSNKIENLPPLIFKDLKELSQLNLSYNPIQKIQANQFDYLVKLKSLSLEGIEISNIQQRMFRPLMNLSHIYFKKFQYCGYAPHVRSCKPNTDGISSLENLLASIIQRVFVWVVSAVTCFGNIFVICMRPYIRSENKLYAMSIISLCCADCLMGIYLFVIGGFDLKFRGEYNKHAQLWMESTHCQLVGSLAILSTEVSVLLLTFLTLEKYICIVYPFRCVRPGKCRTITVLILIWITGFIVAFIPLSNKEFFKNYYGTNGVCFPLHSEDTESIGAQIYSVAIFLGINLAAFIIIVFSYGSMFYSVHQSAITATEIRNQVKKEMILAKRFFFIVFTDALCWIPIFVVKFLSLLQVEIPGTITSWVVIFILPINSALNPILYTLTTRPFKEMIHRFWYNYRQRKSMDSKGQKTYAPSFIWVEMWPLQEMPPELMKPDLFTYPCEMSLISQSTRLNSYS
TSHR antagonist = Antagonists of the Thyroid Stimulating Hormone Receptor: HTS campaign; TSHR-expressing cells, TSH-stimulated cAMP HTRF, 2 h; hits give low values; 0.2% of 330,000 active; activity change, negative = inhibition, % at 11.5 µM; Thyrotropin receptor (Homo sapiens), P16473;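 active = activity change below a set negative limit, meaning inhibition stronger than a set level, cut at about -70% in these data; inconclusive = activity change between two set negative limits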; note: % is set by controls: 0 for no effect and ±100 for the full control effect
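Cell-based HTRF cAMP assay; TSHR cells + compound, TSH EC80 (4nM final), 2 h, 37 deg C. Lysis with anti-cAMP cryptate and cAMP-d2, 30 min RT, read 665/620 nm.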
RXFP1 agonist = qHTS Assay for Agonists of the Relaxin Receptor RXFP1. Potency, µM (top dose mostly 57.5 µM), for inactives: at the highest dose activation, actives largely listed as activators. Relaxin receptor 1 (Homo sapiens), Q9HBX9. HEK293T-RXFP1 cAMP TR-FRET, 30 min; response scale: percent of porcine relaxin response, buffer zero. 0.3% of 370,000 active; note: potency is the fitted concentration of half-maximal effect; % is set by controls: 0 for no effect and ±100 for the full control effect; nearly all actives have a fitted effect of over 60% in size
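cAMP rise read by TR-FRET after 30 min, 37C compound exposure (up to 58 uM) in RXFP1-transfected HEK293 cells with Ro 20174 present. EC50 from Hill-equation fits, with 29 nM porcine relaxin as 100% and buffer as basal.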
NPSR antagonist = qHTS Assay for Antagonists of the Neuropeptide S Receptor: cAMP Signal Transduction; Q6W5P4; CHO-NPSR cells, cAMP TR-FRET, antagonist mode; Potency, µM (doses to about 38.3 µM), for the others: top-dose activity change, negative = inhibition, usual class: inhibitors; 1% of 220,000 active; AID 1461, 2008; note: potency is the fitted concentration of half-maximal effect; % is set by controls: 0 for no effect and ±100 for the full control effect; nearly all actives have a fitted effect of over 50% in size
TCR activator = Activators of T cell receptors: qHTS campaign; primary human leukocytes, anti-CD3, IL-2 HTRF, 48 h; Potency, µM (top dose mostly 9.22 µM), inactives show at the highest dose activation of IL-2 secretion, actives largely listed as activators; 330,000 tested, under 10 active; AID 504894, 2011; note: % of control where 0% means no effect
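IL-2 release read by HTRF sandwich (Eu cryptate donor, d2 acceptor, 665 nm emission) after 48 hr exposure of primary human leukocytes to compound together with anti-CD3 beads in the absence of co-stimulatory signals.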
* = called active by the depositor; i = inactive; ? = inconclusive; nt = no result shown; [ ] = another dose, or the depositor's remark. Unless noted, calls come from the whole dose curve; as a rule, active = well fitted curve in the direction sought with a large enough effect; inconclusive = small, poorly fitted or top-dose-only effect, or another doubt; inactive = no such curve, though single readings can be large; an effect the other way counts as inactive or inconclusive.

SMILES	PTHR1 ag	RXFP1 antagonist	TSHR antagonist	RXFP1 agonist	NPSR antagonist	TCR activator
COc1cc(Br)c(C2CC(=O)Nc3cc4c(cc32)OCCO4)cc1OC (centres undefined)	-49.2%	nt	nt	2.7%	nt	nt
COc1cc2c(cc1OC)C(COc1ccccc1OC)N(C(=O)c1ccc(S(=O)(=O)N3CCCC3)cc1)CC2 (centres undefined)	-35.2%	nt	nt	1.0%	nt	nt
CN1CCN(C(c2ccc(Cl)cc2Cl)c2sc3nc(-c4ccco4)nn3c2O)CC1 (centres undefined)	-19.7%	4.0	nt	1.2%	nt	nt
CCC1(CC)Cc2ccccc2C(=C(C#N)C#N)N1	i	7.1	-4.6	-0.5%	1.2%[46.1 µM]	1.1%
CC(=O)Nc1nc(-c2ccc([N+](=O)[O-])cc2)cs1	i	-0.8	-2.3	-0.4%	-4.8%	0.0%
CN(C)S(=O)(=O)c1ccc2c(c1)N(CC(=O)N1CCN(c3ccc(F)cc3)CC1)CCS2	i	nt	nt	?	nt	nt
Fc1ccc(-c2noc3ncnc(NCC4CCN(Cc5ccc(Cl)cc5)CC4)c23)cc1	0.0%	-18.5	nt	1.7%	nt	nt
COc1cc(C2Nc3cccc4cccc(c34)N2)ccc1O	i	-70.3*	-2.6	-2.5%	nt	nt
Cc1cc(/C=C2\SC(=S)NC2=O)c(C)[nH]1	-0.2%	-111.0*	-5.3	0.7%	-30.1%	2.2%
O=S(=O)(c1ccc2ccccc2c1)n1nc(-c2ccco2)nc1NCc1cccc(Cl)c1	i	-4.7	nt	-1.2%	nt	nt
CCC(=O)Nc1ccc(NC(=O)CSc2nc3c(c(=O)n(C)c(=O)n3C)n2CC)cc1	i	20.8	-6.8	15.8µM*	nt	2.5%
O=C1C(F)=CC(COC(c2ccccc2)(c2ccccc2)c2ccccc2)OC1n1cc(F)c(=O)[nH]c1=O (centres undefined)	-28.9%	-83.7*	nt	nt	nt	-8.2%
N#C/C(=C\c1ccc(Oc2ccc(C(F)(F)F)cc2[N+](=O)[O-])cc1)c1nc2ccccc2[nH]1	-26.5%[57.5 µM]	-38.0	-70.9*	1.0%	-23.3%[46.1 µM]	0.0%
COc1ccc(/C=C/CN2CCCC(CO)(Cc3cccc(Cl)c3)C2)cc1 (centres undefined)	i	-69.3*	9.0	-2.0%	?	7.0%
C=CCn1c(SCCN2C(=O)c3ccccc3C2=O)nc2scc(-c3ccccc3)c2c1=O	i	-3.6	2.7	-0.1%	12.6µM*	-2.2%
COc1ccc2[nH]c3c(=O)n(Cc4ccc(C(=O)NCC5CCCO5)cc4)c(=S)[nH]c3c2c1 (centres undefined)	3.3%	-89.0*	-1.0	8.0%	5.2%	-8.7%
CCN(CC)S(=O)(=O)c1ccc(NC(=O)NCc2noc3ccc(C)cc23)cc1	-91.9%	-39.0	nt	1.0%	nt	nt
CCC(C(=O)Nc1ccc(C(=O)OC)cc1)n1nc(-c2ccc(C)c(C)c2)ccc1=O (centres undefined)	i	-14.1	nt	-2.8%	nt	nt
CC(C)CCNC(=O)c1ccc2nc(Cc3ccccc3)oc2c1	-2.2%	-13.4	nt	2.1%	nt	nt
COc1cccc(NC(CNS(=O)(=O)c2ccc(Cl)cc2)c2ccccc2)c1 (centres undefined)	-94.4%	-18.4	nt	0.6%	nt	nt
O=C(Nc1nc(-c2ccccc2)cs1)c1ccc(N2CCOCC2)c([N+](=O)[O-])c1	-30.3%	-30.4	-101.1*	0.5%	-39.5%	1.7%[46.1 µM]
O=C(O)Cn1cnnn1	nt	3.2	nt	nt	nt	nt
Fc1ccc(-c2csc3ncnc(N4CCN(c5ccccc5)CC4)c23)cc1	-10.2%	-65.5*	0.5	-1.4%	nt	-6.8%
Cc1ccccc1OCc1nnc(SCc2cc(=O)c3ccc(C)c(C)c3[nH]2)n1C	-29.9%	-1.5	nt	2.3%	nt	nt
COc1cccc(CNC(=O)c2oc3c(c2C)-c2nn(Cc4cccc(Cl)c4)cc2CC3)c1	-50.4%	-117.7*	nt	0.0%	nt	nt
SMILES	PTHR1 ag	RXFP1 antagonist	TSHR antagonist	RXFP1 agonist	NPSR antagonist	TCR activator
N#C/C(=C\c1cccc(Oc2ccccc2)c1)C(=O)N1CCOCC1	-30.1%	-101.8*	-11.0	-0.5%	-27.9%	1.2%
COc1ccc(NS(=O)(=O)c2cc(NC(=O)C3=NN(c4ccccc4)C(=O)CC3)ccc2C)cc1	-57.0%	-5.1	nt	nt	nt	-16.4%
COc1ccc(NC(=O)CN(Cc2ccccc2)S(=O)(=O)c2ccc(C)cc2)cc1Cl	-36.3%	-3.8	nt	-1.3%	nt	nt
Cc1ccc(CN(Cc2ccco2)C(=O)COc2ccc(C(C)C)cc2)cc1	-89.1%	-31.5	nt	0.5%	nt	nt
COc1ccc(CNC(=O)c2cc(S(=O)(=O)N3CCOCC3)cn2C)cc1	-45.9%	0.9	-2.0	3.7%	nt	6.5%
Cc1noc(/C=C/c2ccccc2F)c1S(=O)(=O)N1CCC(C(=O)Nc2ccc(C#N)cc2)CC1	i	-8.7	nt	-1.7%	nt	nt
O=S(=O)(/C(=C\c1ccc(C(F)(F)F)cc1)c1nc2ccccc2[nH]1)c1ccccc1	-26.5%	-76.9*	nt	nt	nt	-1.7%
CC(Oc1ccccc1)C(=O)N=Nc1c(O)[nH]c2ccc([N+](=O)[O-])cc12 (centres undefined)	-20.6%	-83.8*	-11.3	1.1%	-38.1%	8.0%
Cc1ccc2c(c1)c1ccc3c(c1n2C)C(=O)C=CC3=O	-4.6%	-31.6	-16.9	0.8%	7.94µM*	12.1%
COc1ccc2c(CNCCc3cccs3)c(C(=O)O)n(Cc3ccccc3C)c2c1	i	-20.1	nt	-0.9%	nt	nt
COc1ccccc1NC(=O)Nc1nc(CC(=O)NCc2c(F)cccc2F)cs1	-47.6%	-37.9	-10.8	1.6%	nt	0.2%
O=C(CSc1n[nH]c(=O)n1C1CC1)Nc1ccc(F)c(Cl)c1	-7.1%	-78.2*	-5.9	nt	nt	3.2%
CC(C)Cc1nc(N2CCN(C(=O)c3ccccc3)CC2)c(C#N)c2c1CCC2	-37.0%	-28.8	-22.3	6.7%	2µM*	-3.0%
COC(=O)c1cc(=O)n(CCc2ccc(OC)cc2)c(=Nc2ccc(F)c(Cl)c2)s1	-10.7%	5.9	-26.3	3.4%	-10.1%[46.1 µM]	-1.1%
CCOC(=O)CC(NC(=O)CCc1c(C)nc2nc(C)nn2c1C)c1ccc(OC(C)C)cc1 (centres undefined)	i	-5.6	10.8	17.8µM*	21.8%	-1.8%
Oc1ccc(/C=N/N2CCN(C3c4ccccc4-c4ccccc43)CC2)cc1O	-3.2%	-3.8	-12.7	-2.4%	10µM*	3.1%
CCOC(=O)c1sc2nc3c(SCCC(=O)O)cc(C(=O)c4cc(OC)ccc4O)cn3c(=O)c2c1C	-31.9%	-0.4	-14.2	1.7%	10µM*	-4.6%
